# Sampled rows, rich in hits. Any-hit rate of the full collection: about 3.4%.
# esBAF inh: Bmi1 luciferase reporter increase in mESCs, primary screen, esBAF inhibitor project, mouse ES cells, Bmi1 luciferase knock-in, single point; 24 h; 100% = twice the neutral-well signal; reporter increase, % at 12.5 µM; hit rate 2% among 350,000; AID 602393, 2012; in the data active = activation above about 40%; inconclusive = no clear call, values can overlap the other calls;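 also: a rise in the Bmi1 reporter signal indicates esBAF inhibition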
# Vif imaging: HIV Vif self-association inhibitors, primary screen, imaging, HEK293T, single point. HEK293T cells, Vif self-association by quenched fluorescence, 24 h. inhibition, % at 7.49 µM. hit rate 0.35% among 340,000. AID 602346, 2012; in the data active = inhibition above about 50%, passing the limit was not always enough; inconclusive = no clear call, values can overlap the other calls; inactive = below about 31%
# HSF1 activator: HSF-1 activators, primary screen, NIH3T3-HGL cells, MG132 stress, luminescence, single point; AID 504408, 2011; NIH3T3-HGL HSF-1 luciferase reporter, 8 h; 100% = twice DMSO control signal; hit rate 1.7% among 300,000; activation, % at 9 µM;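 active = mean replicate activation of at least 50% with a set share of replicates each reaching 50%; inconclusive = only one of those two conditions met; inactive = mean below 50% and too few replicates reaching it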
# HSF1 inhib: HSF1 inhibitors in luciferase reporter cells, primary screen, cell-based, NIH3T3, luminescence | hit rate 0.77% among 300,000 | activity change, negative = inhibition, % at 7.5 µM (by protocol) | AID 2098, 2009 | NIH3T3-HGL HSE-luciferase, MG132-induced, luminescence 8 h; hits give low values;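 active = more than half of replicate wells show activity change below -50%, luminescence cut by over half; inconclusive = some wells, but at most half, below -50%; inactive = no replicate well below -50%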;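 also: luciferase reports HSF-1 transcriptional activity via heat shock element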
# Hits are given with their value; n = inactive; u = inconclusive; x = no result given.
SMILES,esBAF inh,Vif imaging,HSF1 activator,HSF1 inhib
CO[C@H]1CN(C)C(=O)c2cc(NS(C)(=O)=O)ccc2OC[C@H](C)N(Cc2ccccn2)C[C@H]1C,n,x,x,x
CC(c1ccco1)N(C(=O)COc1ccc(Cl)cc1)c1ccccn1 (configuration not stated),72,x,x,x
CN1N=C2c3ccccc3CCC2C1c1ccc(F)cc1 (configuration not stated),x,n,n,n
Clc1ccc(-c2nc(/C=N/N3CCOCC3)c3ccccn23)cc1,x,n,53,n
O=C(C[C@@H]1CC[C@H](NC(=O)c2ccncc2)[C@@H](CO)O1)NCC1CCCCC1,n,x,x,x
COc1cc(NC(=O)c2cc3ccccc3o2)c(OC)cc1Br,n,n,n,n
C[C@@H](O)C#Cc1ccc([C@H]2[C@@H](CO)N3CCCCN(S(=O)(=O)Cc4ccccc4)C[C@@H]23)cc1,n,x,x,x
C=CCOc1ccc(/C=C/C(=O)OCC(=O)NC2CCCCCCC2)cc1,n,n,n,n
COc1cc(-c2ccccc2)nc(N)n1,x,n,n,n
COc1ccc(NC(=O)c2cc(-c3ccc(F)cc3C)n[nH]2)cc1OC,n,n,x,x
c1ccc(N2CCN(c3nc4ccccc4[nH]3)CC2)nc1,x,n,63.2,n
COc1ccc2nnc(-c3ccc(C(F)(F)F)cc3)n2n1,n,n,n,-88.7
Clc1ccc(-c2nnc(-c3ccccc3)o2)c(Cl)c1,n,n,n,n
COc1ccc2c(c1)N(C)/C(=C1/SC(=NCc3ccccc3)N(c3ccccc3)C1=O)S2,n,170,n,n
CCN1C(=O)S/C(=C/c2ccc(Sc3nc4ccccc4[nH]3)o2)C1=O,n,n,58,n
CC1CCCCN1S(=O)(=O)c1ccc(C(=O)Nc2sccc2C(N)=O)cc1 (configuration not stated),83,n,n,n
C[C@H](CO)N1C[C@H](C)[C@H](CN(C)S(=O)(=O)c2ccccc2)OCCCC[C@H](C)Oc2ccc(NC(=O)CCC(F)(F)F)cc2C1=O,n,x,x,x
COc1ccc(-c2nnc(-c3ccc(C)cc3)o2)cc1,n,n,53.4,n
O=C1CSC(=S)N1/N=C/c1cccc(C(F)(F)F)c1,x,n,68,n
COc1ccccc1CNC(=O)C(C)NS(=O)(=O)c1ccc(Br)cc1 (configuration not stated),n,n,n,-73
Cc1cccc(NC(=O)N(Cc2nc3ccccc3c(=O)[nH]2)C2CCCC2)c1,n,n,n,n
Fc1ccc(-c2nc3ccccc3[nH]2)cc1,70,n,n,n
O=C(c1cccc(F)c1)N1C[C@H]2[C@@H](c3ccccc31)[C@H](CO)N2C(=O)C1CCOCC1,n,x,x,x
COc1ccc(-n2ncc3c(NCCCN4CCOCC4)ncnc32)cc1,n,n,n,-55
CC(=O)c1cccc(NC(=O)CCC(=O)c2ccc(F)cc2)c1,n,n,n,n
SMILES,esBAF inh,Vif imaging,HSF1 activator,HSF1 inhib
O=C1CCCN1CCCNc1ncnc2c1cnn2-c1ccc(Cl)cc1,42,n,n,n
CN(C)CC(=O)Nc1ccc2c(c1)[C@@H]1C[C@H](CC(=O)N(C)C)O[C@@H](CO)[C@@H]1O2,n,x,x,x
CCCC(=O)n1nc(-c2cccnc2)nc1NCc1cccs1,x,n,n,n
CCC(=O)Nc1ccc2c(c1)C(=O)N(C)[C@@H]1CC[C@@H](CC(=O)N3CCc4ccccc4C3)O[C@H]1CO2,n,x,x,x
CNC(=O)c1ccsc1NC(=O)c1sc2ccccc2c1Cl,43,n,n,n
COc1ccc(NC(=O)N2CCc3ccccc32)cc1,n,x,65.0,n
COc1ccccc1-c1cnc2c(c1)C(=O)N([C@@H](C)CO)C[C@H](C)[C@@H](CN(C)Cc1cccnc1)O2,n,x,x,x
CO[C@H]1CN(C)C(=O)c2cc(NC(=O)c3ccccc3)ccc2OC[C@H](C)N(C(=O)CN(C)C)C[C@@H]1C,n,x,x,x
Cc1noc(C)c1NC(=O)Nc1ccc2c(c1)C(=O)N([C@@H](C)CO)C[C@@H](C)[C@H](CN(C)S(C)(=O)=O)O2,n,x,x,x
COc1cccc(S(=O)(=O)N(C)C[C@@H]2Oc3cc(C#CCN(C)C)ccc3S(=O)(=O)N([C@@H](C)CO)C[C@H]2C)c1,n,x,x,x
CC1=Nc2cc(C(=O)O)ccc2Sc2c(C)ccc(C)c21,x,69,101,n
CCOc1cccc(C(=O)NC2CCCCC2)c1,53,n,n,n
COC(=O)c1sc(N)c(C(=O)OC)c1COC(=O)c1c(C)noc1C,n,n,n,n
CCCCOC(=O)C(C#N)c1nc2ccccc2nc1N1CCOCC1 (configuration not stated),n,n,n,n
O=C(Nc1ccc(S(=O)(=O)NCC2CCCO2)cc1)c1ccccc1 (configuration not stated),n,n,n,-64.6
CCC1CCc2sc(C(=O)NNC(=S)NCC3CCCO3)cc2C1 (configuration not stated),n,n,x,x
CN1CCN(C(=S)c2ccc(-c3cccc(Cl)c3Cl)o2)CC1,x,n,67.6,n
Cc1cc(-c2nnc(SCC(=O)Nc3ccc(Cl)cn3)n2N)n[nH]1,n,55,n,n
C/C=C1\COC(C(=O)NCc2ccccc2)(C(F)(F)F)C=C1C=C(C)C (configuration not stated),n,n,152.7,n
O=[N+]([O-])c1ccc(Nc2ccc3ccccc3c2)nc1,95.6,n,n,n
Cc1ccccc1CN1CCN(C(=O)c2cc(-c3ccncc3)nc3ccccc23)CC1,n,n,n,n
O=C(C[C@@H]1CC[C@H]2[C@@H](COC[C@@H](O)CN2C(=O)Nc2ccc(Cl)cc2)O1)NCC1CC1,n,x,x,x
CCCC(=O)Nc1cccc(NC(=O)c2ccc3c(c2)OCCO3)c1,43,n,n,n
Cc1cccc(NC(=O)/C(C#N)=C/c2cn(CC(=O)NCc3ccco3)c3ccccc23)c1C,n,72,61,n
CC(Sc1nnc2ccccn12)C(=O)N1CCc2ccccc2C1 (configuration not stated),x,n,n,n
SMILES,esBAF inh,Vif imaging,HSF1 activator,HSF1 inhib
C[C@@H]1CN([C@@H](C)CO)C(=O)c2cc(-c3ccc(F)cc3)cnc2O[C@@H]1CN(C)C(=O)C1CCC1,n,x,x,x
Cc1cccc(C)c1NC(=O)N1CCN(c2nc3ccccc3s2)CC1,48,n,n,n
C[C@@H]1CN([C@@H](C)CO)C(=O)c2cc(NC(=O)Nc3ccc(F)cc3)ccc2O[C@H]1CN(C)C(=O)Nc1ccc2c(c1)OCO2,n,x,x,x
C[C@H]1CN([C@@H](C)CO)C(=O)c2cc(NC(=O)Nc3ccc4c(c3)OCO4)ccc2O[C@@H]1CN(C)S(C)(=O)=O,n,x,x,x
O=Cc1cn(-c2ccccc2)nc1-c1ccc2c(c1)OCCO2,50,n,x,x
O=C(Nc1cccc(Cl)c1)N(Cc1nc2ccccc2c(=O)[nH]1)C1CCCC1,n,n,54,n
Cc1nc(CSc2ccc(Br)cc2)cs1,n,n,n,n
O=C(Nc1ccc2c(c1)[C@@H]1C[C@H](CC(=O)N3CCc4ccccc4C3)O[C@@H](CO)[C@@H]1O2)C1CCOCC1,n,x,x,x
CN1c2ccc(-c3cccc(C#N)c3)cc2[C@H]2[C@H](CCN2C(=O)Nc2cc(F)ccc2F)[C@H]1CO,n,x,x,x
